Shown are actives, neighbours in structure and some others; about 0.92% of the full set was active somewhere.
LAP4-GFP MLPCN = modulators of TOR pathway LAP4-GFP in S. cerevisiae. S. cerevisiae LAP4-GFP multiplex, flow cytometry GFP, 3 h; median GFP as percent of DMSO wells. GFP response vs DMSO, % at 10 µM. hit rate 0.34% among 320,000;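 active = GFP response vs DMSO above a set limit, about the screen mean plus 3 SD, cut at about 150% in these data; inconclusive = under 70 cell events counted for the yeast strain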
AGP1-GFP MLPCN = yeast TOR pathway AGP1-GFP modulation; AID 2066; GFP response vs DMSO, % at 10 µM; hit rate 0.02% among 320,000; S. cerevisiae AGP1-GFP multiplex flow cytometry, 3 h; GFP as percent of DMSO wells;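 active = GFP response relative to DMSO above a set limit, near screen average plus 3 SD, cut at about 150% in these data; inconclusive = fewer than 70 cells counted for the yeast strain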;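 note: median GFP channel fluorescence of the gated AGP1 strain per well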
RPL19A TOR yeast = yeast TOR pathway RPL19A-GFP modulation; S. cerevisiae RPL19A-GFP strain, flow cytometry, 3 h; active compounds read low; percent response vs DMSO, % at 10 µM; hit rate 0.3% among 330,000;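 active = percent response vs DMSO below 50%; inconclusive = fewer than 70 events counted for the yeast strain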;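 note: median channel GFP fluorescence of the barcoded RPL19A-GFP strain; ratio of sample median GFP to plate DMSO average so 100% = DMSO; lower means less RPL19A-GFP as with rapamycin TOR inhibition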
CIT2-GFP yeast = yeast TOR pathway CIT2-GFP modulation. hit rate 0.065% among 320,000. GFP response vs DMSO, % at 10 µM. S. cerevisiae CIT2-GFP strain, flow cytometry, 3 h; 100 means same as DMSO wells. AID 2029;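 active = GFP response relative to DMSO above a set limit, near the screen mean plus 3 SD, cut at about 150% in these data; inconclusive = Fewer than 70 cells measured for a yeast strain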;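 note: ratio of well median GFP fluorescence to mean of DMSO wells on the plate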
MEP2-GFP yeast = modulators of TOR pathway MEP2-GFP in S. cerevisiae | AID 2016 | hit rate 0.51% among 330,000 | S. cerevisiae MEP2-GFP strain, flow cytometry GFP, 3 h; 100% = DMSO control level | GFP response vs DMSO, % at 10 µM;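 active = GFP response versus DMSO above a set limit, roughly screen mean plus 3 SD, cut at about 180% in these data; inconclusive = fewer than 70 cells counted for a yeast strain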;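 note: median GFP fluorescence of the barcode-gated MEP2-GFP cells per well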
* marks the source's active call; other numbers are inactive results; [ ] = another dose, or the depositor's remark.

What do the screens show for `CCN(CC(=O)Nc1ccc2c(c1)OCCO2)C(=O)CCc1ccccc1Cl`?
LAP4-GFP MLPCN: 107; AGP1-GFP MLPCN: 111; RPL19A TOR yeast: 106; CIT2-GFP yeast: 90; MEP2-GFP yeast: 105

What do the screens show for `COCCn1c(SCC(=O)Nc2ccc(F)cc2F)nc2c([nH]c3ccccc32)c1=O`?
LAP4-GFP MLPCN: 85; AGP1-GFP MLPCN: 81; RPL19A TOR yeast: 100; CIT2-GFP yeast: 94; MEP2-GFP yeast: 99

How did Cc1cc(NC(=O)c2cccnc2)ccc1NC(=O)c1cc2ccccc2o1 do in these assays?
LAP4-GFP MLPCN: 96; AGP1-GFP MLPCN: 94; RPL19A TOR yeast: 93; CIT2-GFP yeast: 92; MEP2-GFP yeast: 92

What do the screens show for `Oc1ccc(/C=N/Nc2ncc(Cl)cc2Cl)cc1`?
LAP4-GFP MLPCN: 94; AGP1-GFP MLPCN: 102; RPL19A TOR yeast: 104; CIT2-GFP yeast: 109; MEP2-GFP yeast: 108

Results for CCN(CC)Cc1c(O)ccc2c(C)c(CC(=O)OC)c(=O)oc12 ?
LAP4-GFP MLPCN: 91; AGP1-GFP MLPCN: 29; RPL19A TOR yeast: 61; CIT2-GFP yeast: 87; MEP2-GFP yeast: 205*

How did O=C(NCCc1ccccc1)C1CCC(Cn2c(=O)c3ccccc3n(Cc3cccc(Cl)c3)c2=O)CC1 (configuration not stated) do in these assays?
LAP4-GFP MLPCN: 105; AGP1-GFP MLPCN: 29; RPL19A TOR yeast: 36*[may fluoresce violet]; CIT2-GFP yeast: inconclusive; MEP2-GFP yeast: 142

Results for Cc1ccc(N=C2CCCN2Cc2ccccc2)c(C#N)c1 ?
LAP4-GFP MLPCN: 112; AGP1-GFP MLPCN: 103; RPL19A TOR yeast: 103; CIT2-GFP yeast: 105; MEP2-GFP yeast: 108

How did Cc1ccc(/C=N/Nc2nncc(-c3ccccc3)n2)o1 do in these assays?
LAP4-GFP MLPCN: 98; AGP1-GFP MLPCN: 100; RPL19A TOR yeast: 97; CIT2-GFP yeast: 105; MEP2-GFP yeast: 99

How did CCCNC(=O)COC(=O)c1ccc(S(=O)(=O)N2CCCC2)cc1 do in these assays?
LAP4-GFP MLPCN: 240*; AGP1-GFP MLPCN: 119; RPL19A TOR yeast: 114; CIT2-GFP yeast: 193*; MEP2-GFP yeast: 264*

Results for Nc1nc(SCc2ccc(Cl)cc2Cl)nc2nc3c(cc12)CCCC3 ?
LAP4-GFP MLPCN: 100; AGP1-GFP MLPCN: 98; RPL19A TOR yeast: 96; CIT2-GFP yeast: 97; MEP2-GFP yeast: 110

Results for O=C(CSc1nnc(-c2ccc(O)cc2)o1)NNC(=O)c1ccncc1 ?
LAP4-GFP MLPCN: 96; AGP1-GFP MLPCN: 97; RPL19A TOR yeast: 103; CIT2-GFP yeast: 102; MEP2-GFP yeast: 99

How did Cc1ccc(CNC(=O)c2cn(C)c(=O)c3c2c2ccccc2n3C)o1 do in these assays?
LAP4-GFP MLPCN: 111; AGP1-GFP MLPCN: inconclusive; RPL19A TOR yeast: 46*[may fluoresce violet]; CIT2-GFP yeast: inconclusive; MEP2-GFP yeast: 283*[may fluoresce violet]

What do the screens show for `FC(F)(F)c1cnc(-c2cnc(-c3ccccn3)nc2)c(Cl)c1`?
LAP4-GFP MLPCN: 155*; AGP1-GFP MLPCN: 109; RPL19A TOR yeast: 93; CIT2-GFP yeast: 110; MEP2-GFP yeast: 110

Results for O=C(C[n+]1cc(Br)cc2ccccc21)c1ccc(Cl)cc1 ?
LAP4-GFP MLPCN: 66; AGP1-GFP MLPCN: inconclusive; RPL19A TOR yeast: 24*[may fluoresce violet]; CIT2-GFP yeast: inconclusive; MEP2-GFP yeast: 454*[may fluoresce violet]

How did COc1ccc(C(=O)NCC(C)C)c(OC)c1 do in these assays?
LAP4-GFP MLPCN: 93; AGP1-GFP MLPCN: 109; RPL19A TOR yeast: 95; CIT2-GFP yeast: 98; MEP2-GFP yeast: 110

Results for CCC(NC(C)C)C(O)c1ccc(O)c2[nH]c(=O)ccc12 (configuration not stated) ?
LAP4-GFP MLPCN: 104; AGP1-GFP MLPCN: inconclusive; RPL19A TOR yeast: 42*[may fluoresce violet]; CIT2-GFP yeast: inconclusive; MEP2-GFP yeast: 186*[may fluoresce violet]

How did CCOC(=O)C1CCCN(C(=O)C2CCN(S(=O)(=O)c3cccs3)CC2)C1 (configuration not stated) do in these assays?
LAP4-GFP MLPCN: 86; AGP1-GFP MLPCN: 18; RPL19A TOR yeast: 94; CIT2-GFP yeast: inconclusive; MEP2-GFP yeast: 226*[may fluoresce violet]

Results for O=C(NCCN1CCN(c2ccc([N+](=O)[O-])cc2)CC1)NCc1ccccc1 ?
LAP4-GFP MLPCN: 97; AGP1-GFP MLPCN: 106; RPL19A TOR yeast: 108; CIT2-GFP yeast: 107; MEP2-GFP yeast: 101

What do the screens show for `CCc1ccc(/C=C2\Oc3c(ccc(O)c3CN3CCN(CCO)CC3)C2=O)cc1`?
LAP4-GFP MLPCN: 96; AGP1-GFP MLPCN: 20; RPL19A TOR yeast: 45*[may fluoresce violet]; CIT2-GFP yeast: inconclusive; MEP2-GFP yeast: 192*[may fluoresce violet]

What do the screens show for `C=CCOc1ccc(/C=C/C(=O)OCC(=O)NCCCc2ccccc2)cc1`?
LAP4-GFP MLPCN: 101; AGP1-GFP MLPCN: 103; RPL19A TOR yeast: 97; CIT2-GFP yeast: 95; MEP2-GFP yeast: 114
